# Results with a measured potency or affinity are listed apart. Calls of active or inactive are those of the source.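 The calls were made as follows: active = a dose-response curve fit returns a half-maximal inhibitory concentration, extrapolated values included; inactive = the fit returns no such concentration.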
# Biological target: HMG-CoA reductase [Enterococcus faecalis] (UniProt Q9FD70)
# Assay: inhibitors of E. faecalis class II HMGR, confirmation, biochemical, Enterococcus faecalis (AID 1233);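 also: 0% = full reaction carrier wells and 100% = background wells lacking mevalonate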
# Conditions: purified E. faecalis HMGR, NADPH absorbance 340 nm kinetics; series mostly up to 100 µM; inhibition: at the top concentration
row,SMILES,inhibition
1,Cc1nc(NC(=O)COC(=O)CCS(=O)(=O)c2ccccc2Cl)c(Cl)cc1Cl,-2.51% (inactive)
2,O=C(COC(=O)/C=C/c1ccco1)Nc1ccc(F)cc1Cl,-0.84% (inactive)
3,CN(C(=O)COc1ncnc2c1cnn2-c1ccccc1)C1CCCCC1,-1.4% (inactive)
4,Cc1ccccc1NC(=O)Cn1nnc(S(=O)(=O)c2ccc(C(C)(C)C)cc2)c1N,-8.15% (inactive)
5,COc1ccc(C(=O)Nc2ccc(NC(=O)c3cnccn3)cn2)cc1,-20.1% (inactive)
6,Cc1cccc(C(=O)Nc2cc(=O)n(C)c(=O)n2C)c1,0.43% (inactive)
7,Brc1ccc(CSc2nnc3ccccn23)cc1,-5.51% (inactive)
8,COc1cc(OC)c(C(=O)NC2CC(C)(C)NC(C)(C)C2)cc1OC,-0.58% (inactive)
9,CCOC(=O)C(C(=O)OCC)C1CCS(=O)(=O)C1 (stereo not given),-2.07% (inactive)
10,CCc1c(C)nc2ncnn2c1NCCc1ccccc1,0.91% (inactive)
11,Cc1cccc(C)c1N1CCN(C(=O)N2CCCCC2)CC1,-2.11% (inactive)
12,CCCn1c(=S)[nH]c2ccccc2c1=O,-12.6% (inactive)
13,COCc1c(C(=O)Nc2nc(C)cs2)oc2ccccc12,-0.65% (inactive)
14,COc1ccc(NC(=O)C2=C(C)NC(=O)NC2c2cccc(OC)c2OC)c(OC)c1 (stereo not given),-5.97% (inactive)
15,C=C(C)Cn1c(-c2ccncc2)n[nH]c1=S,-5.67% (inactive)
16,Cc1cc(SCn2nnc3ccccc3c2=O)nc2ccccc12,13% (inactive)
17,CC(C)(C)OC(=O)N1CCC[C@H]1c1nnc(SCc2ccccc2F)o1,-1.4% (inactive)
18,COc1ccc(OC)c(NC(=O)NNC(=O)CCCOc2ccc(Cl)cc2C)c1,-2.73% (inactive)
19,Cc1ccc2nc(-c3sc4nc(C)ccc4c3N)[nH]c2c1,-3.66% (inactive)
20,O=C(CCc1ccccc1)Nc1ncc2c(n1)CCCC2=O,-1.28% (inactive)
